Luciferase inh = Firefly luciferase inhibition profiling of diverse chemical library using quantitative high-throughput screening. Luciferin 4-monooxygenase (Photinus pyralis), P08659. purified P. pyralis luciferase, luminescence, biochemical. Potency, µM (titrated, usually from 115 µM), hits mostly inhibitors. hit rate 2.5% among 76,000. AID 1347043, 2019; also: nearly all actives have a fitted effect of over 65% in size
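FLuc 10nM, D-luciferin 10uM, ATP 10uM, Mg acetate 10mM, Tris acetate pH 7.5, Tween/BSA; cpd qHTS; enzyme added last; CCD luminescence.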
GPT2 inhibitor = Primary qHTS assay for inhibitors of Glutamate pyruvate transaminase 2 (GPT2). Recombinant GPT2, coupled pyruvate oxidase/HRP Amplex Red fluorescence. hit rate 0.25% among 100,000. AID 1671188, 2021. Potency, µM (doses to about 57.7 µM), without a hit: at the highest dose activity change, negative = inhibition, actives largely listed as inhibitors. Alanine aminotransferase 2 (Homo sapiens), Q8TD30; also: nearly all actives have a fitted effect of over 60% in size
Target sequence (Q8TD30 whole entry, looked up): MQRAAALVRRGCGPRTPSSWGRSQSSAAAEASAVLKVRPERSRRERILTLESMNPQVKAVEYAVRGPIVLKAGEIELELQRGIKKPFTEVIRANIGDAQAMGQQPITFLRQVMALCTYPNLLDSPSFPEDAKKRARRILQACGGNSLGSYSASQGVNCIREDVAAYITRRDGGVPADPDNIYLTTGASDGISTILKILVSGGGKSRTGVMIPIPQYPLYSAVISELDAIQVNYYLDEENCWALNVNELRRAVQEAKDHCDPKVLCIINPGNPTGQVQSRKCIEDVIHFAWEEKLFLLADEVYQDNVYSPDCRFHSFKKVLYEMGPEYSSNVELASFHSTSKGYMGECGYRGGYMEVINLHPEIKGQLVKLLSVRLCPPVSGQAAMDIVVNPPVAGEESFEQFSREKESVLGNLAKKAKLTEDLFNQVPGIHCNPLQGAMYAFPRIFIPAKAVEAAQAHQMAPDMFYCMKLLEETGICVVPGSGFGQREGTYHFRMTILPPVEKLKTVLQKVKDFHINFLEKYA
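GPT2 10ng/uL, a-KG 250uM, L-Ala 2mM, HEPES pH7.5 + 0.0001% Tween; 30 min RT. Then Amplex mix (PO/HRP/ThPP), 30 min RT dark, fluorescence. AOA 50uM used as positive control.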
NIH3T3 tox = Cytotoxic Profiling in NIH 3T3 Cell Line of Diverse Libraries Using Quantitative High-Throughput Screening. NIH 3T3 viability, CellTiter-Glo ATP luminescence, 48-72 h. Potency, µM (series often up to 96.7 µM), for inactives: at the top dose activity change, negative = cytotoxicity, most hits filed as inhibitors. hit rate 4.3% among 94,000; also: nearly all actives have a fitted effect of over 55% in size
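First NIH 3T3 cells are plated at 400 cells/well; next compound is pinned in; then plates incubate 48 or 72 hr at 37 °C; finally CellTiter-Glo is added and luminescence read after 10 min.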
HEK cytotox = Cytotoxic Profiling in HEK 293 Cell Line of Diverse Libraries Using Quantitative High-Throughput Screening | HEK 293 viability, ATP luminescence (CellTiter-Glo), 48-72 h | Potency, µM (doses to about 115 µM), without a hit: at the top dose activity change, negative = cytotoxicity, usual class: inhibitors | hit rate 6.6% among 94,000 | AID 1345083, 2018; also: nearly all actives have a fitted effect of over 60% in size
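ATP-coupled CellTiter-Glo luminescence served as viability read-out, recorded 10 min after reagent addition at room temperature. HEK 293 cells, 250 cells/well, had been incubated with pintool-transferred compound for 48 or 72 hr at 37 degree Celsius.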
hNpr1 antagonist = Natriuretic polypeptide receptor (hNpr1) antagonism - Primary qHTS; Atrial natriuretic peptide receptor 1 (Homo sapiens), P16066; HEK293 hNpr1 GloSensor cGMP, ANP-stimulated luminescence; Potency, µM (top dose mostly 46.3 µM), inactives show at the highest dose activity change, negative = inhibition, actives largely listed as inhibitors; hit rate 1.6% among 76,000; calls by dose curve; also: nearly all actives have a fitted effect of over 60% in size
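HEK293 cells stably expressing human Npr1 and cGMP GloSensor pGS-40F, loaded 2 h with 2% GloSensor reagent, given compound 30 min at room temperature. Luminescence read before and 20 min after 0.1 nM hNppA.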
Numbers without * were called inactive; [ ] = another dose, or the depositor's remark. A selection: hits, their analogues and other compounds. The true share with any hit is near 10%. Unless noted, calls follow the shape of the dose curve; as a rule, active = well fitted curve in the direction sought with a large enough effect; inconclusive = small, poorly fitted or top-dose-only effect, or another doubt; inactive = no such curve, though single readings can be large; an effect the other way counts as inactive or inconclusive. % is scaled to controls: 0 for no effect and ±100 for the full control effect; potency is read from the fitted curve at half-maximal effect.

COc1ccc(NC(=O)c2ccc3oc(-c4cccnc4OC)nc3c2)cc1 was read as GPT2 inhibitor inactive, NIH3T3 tox -22%[138 µM] and HEK cytotox inconclusive.
`CN(Cc1cnc2ccccn12)C(=O)c1cc(COc2ccc(F)cc2F)on1` gave Luciferase inh inactive, GPT2 inhibitor inactive, NIH3T3 tox inconclusive, HEK cytotox inconclusive and hNpr1 antagonist inconclusive.
For COc1ccccc1-c1cccc(CN2CCC(N[S+](=O)([O-])c3cccc(C(F)(F)F)c3)CC2)c1 the results were NIH3T3 tox 13µM* and HEK cytotox inconclusive.
Screening COc1ccccc1C(=O)N1CCC(Cc2nc(-c3ccccc3)no2)CC1 returned Luciferase inh inactive, GPT2 inhibitor 1%, NIH3T3 tox inconclusive, HEK cytotox inconclusive and hNpr1 antagonist inconclusive.
For O=C(NCc1ccc(Cl)cc1)c1c(OCC2CC2)cc(=O)n2c1CCOCC2 the results were GPT2 inhibitor inactive, NIH3T3 tox -32% and HEK cytotox -22%.
COc1ccccc1-c1cccc(CN2CCC(NC(=O)c3cccc(Cl)c3)CC2)c1 was read as GPT2 inhibitor -7%, NIH3T3 tox inconclusive and HEK cytotox 45µM*.
`OC1(CN2CCN(c3ccc(F)c(Cl)c3)CC2)CCCNC1` (centres undefined) gave Luciferase inh inactive, GPT2 inhibitor inactive, NIH3T3 tox inconclusive, HEK cytotox 79µM* and hNpr1 antagonist 3%.
Screening COc1ccc(-c2cc(C(=O)NCC(C)C)c3c(C4CCCN4)nn(C)c3n2)cc1 (centres undefined) returned GPT2 inhibitor 4%, NIH3T3 tox 32µM* and HEK cytotox inconclusive.
For COCCOCc1nc(C2CCN(C(=O)Nc3ccccc3F)C2)no1 (centres undefined) the results were GPT2 inhibitor inactive, NIH3T3 tox -17% and HEK cytotox -2%.
For CN1CCN(c2ccc3ncc(Nc4ccc(F)cc4)n3n2)CC1 the results were Luciferase inh inactive, GPT2 inhibitor inconclusive, NIH3T3 tox 100µM*, HEK cytotox 112µM* and hNpr1 antagonist 1%[70.6 µM].
CC(C)(C)OC(=O)NCCCC(=O)NCc1c[nH]c2ncccc12 was read as Luciferase inh inactive, GPT2 inhibitor inactive, NIH3T3 tox -19%, HEK cytotox inconclusive and hNpr1 antagonist 3%.
COc1ccc(Cn2c(=O)c(C(=O)NCCCc3ccccc3)nc3cccnc32)cc1 was read as GPT2 inhibitor inactive, NIH3T3 tox inconclusive and HEK cytotox inconclusive.
`O=C(c1ccccc1)N1CCC2(C1)C(=O)N(c1ccccc1)c1ccccc12` (centres undefined) gave GPT2 inhibitor -9%, NIH3T3 tox inconclusive and HEK cytotox inconclusive.
O=C(Cc1ccccc1)NC1CCCN(c2ccnc3ccnn23)C1 (centres undefined) was read as GPT2 inhibitor inactive, NIH3T3 tox -9% and HEK cytotox inconclusive.
Screening O=C1NCCCCCCN(C(=O)Cc2ccccc2)[C@H]2C[C@H](c3nc(Cc4ccccc4)no3)C[C@@H]12 returned Luciferase inh inactive, GPT2 inhibitor inactive, NIH3T3 tox inconclusive, HEK cytotox inconclusive and hNpr1 antagonist -2%.

Compound activity: PubChem, National Center for Advancing Translational Sciences (NCATS)
